C diff growth: blocks growth of Clostridium difficile | growth activity, negative = inhibition, % at 16 µg/mL (by protocol) | Clostridium difficile clinical isolate growth, OD600, 24 h; stronger effect = lower value | 86,000 tested, 0.25% active;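 active = mean growth activity at or below -80% and every replicate also at or below -80%; inconclusive = mean at or below -80% but some replicate above -80%; inactive = mean growth activity above -80%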
Pf Dd2 growth: P. falciparum Dd2 growth inhibition; SYBR Green, 72 h; stronger effect = lower value; activity change, % at 10 µM; 94,000 tested, 2.3% active; AID 1159554; in the data active = activity change below about -80%; inconclusive = no clear call, values can overlap the other calls
T cruzi growth: inhibitors of T. cruzi proliferation; T. cruzi beta-gal in NIH3T3, GalScreen luminescence, 90 h; inhibition, % at 8.34 µM; 77,000 tested, 5.9% active;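 active = mean inhibition above about 93%, with at least 55% of replicates each passing it, limit read from the data, passing the limit was not always enough; inconclusive = only one of those two conditions holds; inactive = neither condition holds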
Of the large screens only hits and unclear results are named; the others gave an inactive call. Most compounds without a hit are left out; they make up all but 6.7% or so of the library.

CN1C(=O)c2cc(NC(=O)C3CC3)ccc2OC[C@@H]2O[C@H](CC(=O)NCc3ccccc3F)CC[C@H]21	none (no result: T cruzi growth)
O=C(c1cnccn1)N1CC2(C1)[C@@H](c1ccccc1)[C@@H](CO)N2C(=O)c1ccccc1	none (no result: T cruzi growth)
C[C@@H]1CN([C@@H](C)CO)S(=O)(=O)c2ccc(-c3ccncc3)cc2O[C@H]1CN(C)S(=O)(=O)c1ccccc1F	none (no result: T cruzi growth)
C[C@H]1CN([C@@H](C)CO)C(=O)CCCn2cc(nn2)CO[C@H]1CN(C)C(=O)Nc1ccc(-c2cccs2)cc1	none (no result: C diff growth)
C[C@@H]1CN([C@@H](C)CO)S(=O)(=O)c2ccc(-c3ccncc3)cc2O[C@@H]1CN(C)S(=O)(=O)c1ccccc1F	none (no result: T cruzi growth)
CCCN(C)C[C@@H]1OCCCC[C@@H](C)Oc2ccc(NS(=O)(=O)c3ccc(C)cc3)cc2C(=O)N([C@H](C)CO)C[C@H]1C	Pf Dd2 growth -88.6
C[C@@H]1CCCCO[C@H](CN(C)C(=O)c2ccccc2)[C@@H](C)CN([C@@H](C)CO)C(=O)c2cc(NS(=O)(=O)c3ccccc3)ccc2O1	none (no result: C diff growth)
C/C=C/c1ccccc1[C@H]1[C@@H](C#N)N(c2ncc(CC)s2)[C@@H]1CO	none (no result: T cruzi growth)
COc1ccc2c3c([nH]c2c1)[C@@H](CO)N(Cc1cccc(Cl)c1)CC31CN(C(C)=O)C1	Pf Dd2 growth -89 (no result: T cruzi growth)
CC(C)C#Cc1ccc2c(c1)O[C@@H](CN(C)C(=O)Nc1ccccc1)[C@@H](C)CN([C@H](C)CO)S2(=O)=O	none (no result: T cruzi growth)
OC[C@H]1[C@H](c2ccc(-c3cccc(F)c3)cc2)[C@H]2CN(CCC(F)(F)F)CCCCN21	none
COCC(=O)N1CC2(C1)[C@H](c1ccc(C3=CCCC3)cc1)[C@H](CO)N2C(=O)COC	none (no result: T cruzi growth)
CN(C)CC#Cc1ccc([C@@H]2[C@H](CO)N3C(=O)CN(C(=O)c4cccc(F)c4)C[C@@H]23)cc1	none (no result: T cruzi growth)
Cc1ccc(S(=O)(=O)N(C)C[C@@H]2OCCCC[C@@H](C)Oc3ccc(NC(=O)Nc4ccccc4)cc3C(=O)N([C@H](C)CO)C[C@@H]2C)cc1	Pf Dd2 growth -86
C[C@H](CO)N1C[C@H](C)[C@@H](CN(C)CC2CC2)Oc2ccc(NC(=O)Nc3ccc4c(c3)OCO4)cc2CC1=O	Pf Dd2 growth -82.9
CC(=O)N1CC(=O)N2[C@H](CO)[C@@H](c3ccc(-c4ccc(C)cc4)cc3)[C@H]2C1	none (no result: T cruzi growth)
O=C(C[C@H]1CC[C@@H](NS(=O)(=O)c2ccc(F)cc2)[C@H](CO)O1)NCCN1CCCCC1	none
COc1ccc2c3c([nH]c2c1)[C@H](CO)N(Cc1cccc(Cl)c1)CC31CCN(C(C)=O)CC1	Pf Dd2 growth -89 (no result: T cruzi growth)
C[C@@H]1CN([C@H](C)CO)C(=O)c2cc(NC(=O)C3CCCCC3)ccc2O[C@@H](C)CCCCO[C@H]1CN(C)Cc1ccc2c(c1)OCO2	none
Cc1ccc(S(=O)(=O)N(C)C[C@H]2Oc3cc(C#Cc4ccccc4)ccc3S(=O)(=O)N([C@H](C)CO)C[C@@H]2C)cc1	none (no result: T cruzi growth)
COc1ccc(CN(C)C[C@@H]2OCCCC[C@H](C)Oc3ccc(NS(=O)(=O)c4ccc(OC)cc4)cc3C(=O)N([C@H](C)CO)C[C@H]2C)cc1	none
COc1ccc(S(=O)(=O)N(C)C[C@@H]2OCCCC[C@H](C)Oc3ccc(NC(=O)C4CCCCC4)cc3C(=O)N([C@@H](C)CO)C[C@H]2C)cc1	none
CO[C@H]1CN(C)C(=O)c2cc(NC(=O)NC(C)C)ccc2OC[C@H](C)N(Cc2ccc(-c3ccccn3)cc2)C[C@H]1C	none (no result: C diff growth)
COc1ccc(S(=O)(=O)N(C)C[C@@H]2Oc3cc(C#CC4CCCCC4)ccc3S(=O)(=O)N([C@@H](C)CO)C[C@H]2C)cc1	Pf Dd2 growth -83.9 (no result: C diff growth)
COc1ccc2c3c(n(C)c2c1)[C@@H](CO)NCC31CCN(Cc2ccccc2Cl)CC1	Pf Dd2 growth -88 (no result: T cruzi growth)
N#C[C@@H]1[C@@H](c2ccc(-c3ccccc3F)cc2)[C@H](CO)N1C(=O)C1CC1	none
COc1ccc2c3c(n(C)c2c1)[C@H](CO)N(Cc1cccnc1)CC31CN(C(=O)NC(C)C)C1	Pf Dd2 growth -87.7 (no result: T cruzi growth)
CCC(=O)N1CCC2(CC1)CN(Cc1ccc3c(c1)OCO3)[C@@H](CO)c1c2c2ccc(OC)cc2n1C	Pf Dd2 growth -91 (no result: T cruzi growth)
COc1ccc2c3c(n(C)c2c1)[C@H](CO)N(C(=O)Nc1ccc(F)cc1)CC31CN(Cc2cccnc2)C1	Pf Dd2 growth -89.4 (no result: T cruzi growth)

Source: PubChem BioAssay
